Laboratory results taken from publication PMC5540273 (PLoS ONE, 2017).

Columns and labels:
Details in all cases: concentration: 1 μM, replicates: in singlicate; n = 1
PAK2 = tested on: PAK2
PAK3 = tested on: PAK3
PAK4 = tested on: PAK4
PAK6 = tested on: PAK6
PAK7 = tested on: PAK7
PCTK1 = tested on: T1, PCTK1
T1 construct: gene CDK16

PCTK2 = tested on: T2, PCTK2
T2 construct: gene CDK17

PCTK3 = tested on: T3, PCTK3
T3 construct: gene CDK18

PDGFRA = tested on: PDGFRA
PDGFRB = tested on: PDGFRB
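Further: KINOMEscan kinase panel screen.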

| SMILES | %Inh (PAK2) [%] | %Inh (PAK3) [%] | %Inh (PAK4) [%] | %Inh (PAK6) [%] | %Inh (PAK7) [%] | %Inh (PCTK1) [%] | %Inh (PCTK2) [%] | %Inh (PCTK3) [%] | %Inh (PDGFRA) [%] | %Inh (PDGFRB) [%] |
| --- | --- | --- | --- | --- | --- | --- | --- | --- | --- | --- |
| OCCCNc1nccc(-c2c(-c3cccc(C(F)(F)F)c3)nn3cc(C(F)(F)F)ccc23)n1 [GW630813] | 0 | 3 | 0 | 0 | 12 | 11 | 0 | 19 | 0 | 6 |
| COc1ccc(-c2coc3ccc(-c4nnc(SCc5cccc(C#N)c5)o4)cc23)cc1 | 34 | 0 | 14 | 19 | 15 | 0 | 0 | 2 | 20 | 10 |
| O=C(Nc1n[nH]c2nc(-c3ccccc3)c(Br)cc12)C1CC1 [SB-708998] | 10 | 9 | 0 | 0 | 0 | 0 | 0 | 0 | 20 | 93.7 |
| COC(=O)c1c(-c2ccccc2)c2cc(Br)ccc2c(=O)n1Cc1ccc(S(C)(=O)=O)cc1 | 17 | 26 | 6 | 35 | 2 | 23 | 5 | 0 | 8 | 73 |
| Nc1n[nH]c2nnc(-c3ccccc3)c(-c3ccccc3)c12 [GW554060] | 0 | 0 | 0 | 0 | 0 | 0 | 0 | 20 | 0 | 2 |
| COC(=O)c1c(-c2ccccc2)c2cc(Br)ccc2c(=O)n1Cc1ccc(NC(=O)CCC(=O)O)cc1 | 17 | 0 | 2 | 18 | 2 | 15 | 7 | 0 | 16 | 57 |
| CCCNC(=O)Nc1ccc(Oc2ncnc3ccn(C)c23)cc1 | 30 | 0 | 0 | 12 | 5 | 15 | 8 | 0 | 54 | 46 |
| CCC(=O)c1c(-c2ccccc2)c2cc(Cl)ccc2c(=O)n1Cc1cc(S(C)(=O)=O)n(CCC(C)(C)O)n1 | 8 | 21 | 6 | 0 | 2 | 29 | 21 | 13 | 0 | 0 |
| Cc1cccc(-c2nc(Nc3ccc4c(cnn4C)c3)c3ccccc3n2)n1 [GW876731] | 33 | 0 | 17 | 14 | 0 | 0 | 0 | 11 | 9 | 1 |
| COc1cccc(C2=C(Nc3cccc(C(=O)O)c3)C(=O)NC2=O)c1 [SB-390770] | 0 | 25 | 0 | 0 | 0 | 0 | 0 | 0 | 3 | 0 |
| CCC(=O)c1c(-c2ccccc2)c2cc(Cl)ccc2c(=O)n1Cc1cc(S(C)(=O)=O)n(CC(F)F)n1 | 0 | 0 | 0 | 0 | 0 | 0 | 4 | 0 | 0 | 0 |
| O=C(Nc1n[nH]c2nc(-c3ccccc3)c(Cl)cc12)C1CC1 [SB-734909] | 0 | 23 | 0 | 0 | 7 | 0 | 0 | 30 | 46 | 97 |
| O=c1cc(N2CCOCC2)nc2n(Cc3ccc(F)c(Cl)c3)ccn12 [GSK2297099] | 5 | 0 | 0 | 13 | 11 | 6 | 10 | 2 | 7 | 17 |
| Nc1nccc2scc(-c3ccc4c(c3)CCN4C(=O)Cc3ccccc3)c12 [GSK2576924] | 0 | 55 | 0 | 0 | 30 | 0 | 9 | 17 | 4 | 43 |
| CN(C)c1cc(-c2ccc3c(N)n[nH]c3c2)nc(N)n1 [GSK2219329] | 0 | 0 | 0 | 0 | 15 | 0 | 0 | 0 | 0 | 9 |
| COc1cc2ncn(-c3cc(OCCCc4ccccc4)c(C(N)=O)s3)c2cc1OC [GSK205189] | 26 | 6 | 0 | 0 | 0 | 0 | 0 | 19 | 0 | 25 |
| CN1C(=O)C(Nc2cc(Cl)c(O)c(Cl)c2)=C(c2ccc(Cl)cc2)C1=O [SB-404321] | 2 | 0 | 34 | 0 | 5 | 0 | 5 | 0 | 0 | 0 |
